Compound activity deposited in PubChem BioAssay by National Center for Advancing Translational Sciences (NCATS).
A selection: hits, their analogues and other compounds. The true share with any hit is near 9%.
IMPase cell inh – qHTS Assay for Identifying the Cell-Membrane Permeable IMPase Inhibitors; Inositol monophosphatase 1 (Rattus norvegicus), P97697; CHO-M1 cells, IP1 accumulation, HTRF TR-FRET ratio; inhibition (IP1 accumulation), % at 46.1 µM; 120,000 tested, under 10 active; AID 901, 2007; active = well fitted curve in the direction sought with a large enough effect in the signal ratio, not every such curve was filed as active; inconclusive = small, poorly fitted or top-dose-only effect, or a change in a side signal; inactive = no such curve, though single readings can be large or run the other way; the % refers to the signal ratio;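 also: cells stimulated with carbachol in lithium chloride buffer; plate controls were DMSO basal wells for no effect and reference inhibitor wells for full effect; higher means more IMPase inhibition seen as more IP1 and lower FRET ratio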
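CHO-M1 cells (CHO stably expressing M1 receptor), compound up to 46 uM final, stimulated with carbachol (50 uM as added) in buffer with 50mM LiCl, pH 7.4, 30 min at 37C. Cytosolic IP1 read by TR-FRET; AC50 from Hill fits.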
ALDH1A1 inh – qHTS Assay for Inhibitors of Aldehyde Dehydrogenase 1 (ALDH1A1); Purified ALDH1A1, NADH fluorescence, propionaldehyde substrate; 220,000 tested, 7.3% active; Potency, µM (series often up to 75.3 µM), inactives show top-dose activity, negative = inhibition, hits mostly inhibitors; AID 1030, 2008;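 also: potency is read from the fitted curve at half-maximal effect; plate controls were no enzyme wells and a reference inhibitor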
Target sequence (P00352 whole entry, looked up): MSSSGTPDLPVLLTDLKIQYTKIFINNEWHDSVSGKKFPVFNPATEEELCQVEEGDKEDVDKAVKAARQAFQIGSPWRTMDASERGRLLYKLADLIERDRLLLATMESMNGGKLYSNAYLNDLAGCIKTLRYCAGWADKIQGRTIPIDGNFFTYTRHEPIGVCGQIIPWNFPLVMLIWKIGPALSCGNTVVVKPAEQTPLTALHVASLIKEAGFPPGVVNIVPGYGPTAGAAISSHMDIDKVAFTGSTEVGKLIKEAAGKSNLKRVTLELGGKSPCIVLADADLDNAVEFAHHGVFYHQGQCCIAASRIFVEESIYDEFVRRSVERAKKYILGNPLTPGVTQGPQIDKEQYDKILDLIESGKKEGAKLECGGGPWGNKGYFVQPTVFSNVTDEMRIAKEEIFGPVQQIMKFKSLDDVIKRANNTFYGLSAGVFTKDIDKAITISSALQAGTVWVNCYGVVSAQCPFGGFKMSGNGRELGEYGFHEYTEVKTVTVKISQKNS
HPGD block – qHTS Assay for Inhibitors of HPGD (15-Hydroxyprostaglandin Dehydrogenase); purified HPGD, NADH fluorescence kinetic, PGE2 substrate; Potency, µM, for the others: at the highest dose activity change, negative = inhibition, hits mostly inhibitors; 150,000 tested, 4.3% active; also: potency is read from the fitted curve at half-maximal effect
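20 nM HPGD preincubated 15 min at room temperature with compound in 50 mM Tris-HCl pH 8, 0.01% Tween 20. Started with 1 mM NAD+ and 30 uM prostaglandin E2; NADH fluorescence (360/450 nm) read 5 times over 30-s intervals, last minus first.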
* marks the source's active call; other numbers are inactive results. Unless noted, calls follow the shape of the dose curve; as a rule, active = well fitted inhibition curve with a large enough effect (not every such curve was filed as active); inconclusive = small, poorly fitted or top-dose-only effect, or another doubt; inactive = no such curve, though single readings can be large or run the other way. Unless noted, % is scaled to controls: 0 for no effect and ±100 for the full control effect.

`COCCCn1c(CCC(=O)O)ccc1-c1cccs1` gave IMPase cell inh -3, ALDH1A1 inh inconclusive and HPGD block inconclusive.
CC1CN(C(=O)c2cccc(C(=O)N3CC(C)OC(C)C3)c2)CC(C)O1 (stereo not given) was read as IMPase cell inh -15, ALDH1A1 inh 9% and HPGD block -9%.
O=S(=O)(c1ccccc1)C1(S(=O)(=O)c2ccccc2)CCCC1 was read as IMPase cell inh -7, ALDH1A1 inh 4% and HPGD block 4%.
`NC1(C(=O)O)CCc2cc(P(=O)(O)O)ccc21` (stereo not given) gave ALDH1A1 inh -4%.
`CC(C)Sc1oc(-c2ccco2)nc1S(=O)(=O)c1ccc(F)cc1` gave IMPase cell inh 19, ALDH1A1 inh 20µM* and HPGD block -24%.
For CN(C(=O)COC(=O)c1cc(S(=O)(=O)N2CCOCC2)c(Cl)cc1Cl)C1CCS(=O)(=O)C1 (stereo not given) the results were ALDH1A1 inh -1%.
For Cc1cc(C)nc(N2CCC(C(=O)Nc3ccc4c(c3)CCC4)CC2)n1 the results were IMPase cell inh -4, ALDH1A1 inh 1% and HPGD block -8%.
O=C(O)C(c1ccccc1)N1CCCCC1 (stereo not given) was read as ALDH1A1 inh -3%.
S=C(Nc1ccc2cn[nH]c2c1)Nc1ccc(Cl)cc1Cl was read as ALDH1A1 inh 13µM*.
Screening CCN(CC)c1ccc(S(=O)(=O)Nc2cc(Cl)ccc2Cl)cc1NC(=S)NC(=O)C1CCCC1 returned ALDH1A1 inh 22µM* and HPGD block -30%.
O=C(Cc1ccccc1)Nc1ccccc1CO was read as IMPase cell inh 4, ALDH1A1 inh inconclusive and HPGD block 14µM*.
`Cc1ccc(/C=C/C(=O)N2CC(C)CC(C)C2)o1` (stereo not given) gave IMPase cell inh 1, ALDH1A1 inh 10µM* and HPGD block inconclusive.
For COCCn1c(C)cc(/C=C2\NC(=S)N(C)C2=O)c1C the results were ALDH1A1 inh 16µM* and HPGD block 20µM*.
Screening Nc1ccc2oc(-c3ccccc3Cl)cc(=O)c2c1O returned ALDH1A1 inh 1% and HPGD block inconclusive.
For COC(=O)c1ccccc1NC(=O)CSc1nnc(CNS(=O)(=O)c2ccc(C)cc2)n1C the results were IMPase cell inh -7, ALDH1A1 inh 5% and HPGD block -10%.
O=C(N[C@@H](Cc1ccccc1)C(=O)O)c1c(F)c(F)c(F)c(F)c1F was read as ALDH1A1 inh 6%.
`NS(=O)(=O)c1ccc(NC(=S)NCc2ccc3c(c2)OCO3)cc1` gave ALDH1A1 inh 22µM*.
`CN1CCN(c2oc(-c3ccco3)nc2S(=O)(=O)c2ccccc2)CC1` gave IMPase cell inh 8, ALDH1A1 inh 28µM* and HPGD block -16%.
O=C(CN(C(=O)CNS(=O)(=O)c1ccccc1)C1CCCC1)NCc1ccco1 was read as IMPase cell inh 12, ALDH1A1 inh -8% and HPGD block 2%.
Screening CCN(CC)CCCN1C(=O)C(O)=C(C(=O)c2ccc(C)o2)C1c1ccc(C)o1 (stereo not given) returned IMPase cell inh -1, ALDH1A1 inh inconclusive and HPGD block -8%.
Screening COc1ccc([N+](=O)[O-])cc1N(CC(=O)N1CCCC1)S(C)(=O)=O returned ALDH1A1 inh -6%.
`O=c1cc(-c2ccccc2O)oc2cc(O)ccc12` gave ALDH1A1 inh 4% and HPGD block inconclusive.
COc1ccc(-c2cc(-c3n[nH]c(=S)n3-c3cccc4ccccc34)[nH]n2)cc1 was read as ALDH1A1 inh -5%.
COc1ccc(-c2cnc(NCc3cc4c(cc3[N+](=O)[O-])OCO4)n2C)cc1 was read as IMPase cell inh 15, ALDH1A1 inh inconclusive and HPGD block 2%.
Cc1cc(C)nc(-n2ncc3c2CC(c2ccc(F)cc2)CC3=O)n1 (stereo not given) was read as ALDH1A1 inh -5%.
Screening COc1ccccc1NC(=O)N1C2CCCC1CC(NC(=O)c1ccccc1)C2 (stereo not given) returned ALDH1A1 inh -1%.
